{"source": "PubChem BioAssay (NCATS)", "note": "Inconclusive results are not listed. Where a call stands in place of a potency, no number is given. Calls of active or inactive are those of the source. Calls come from the whole dose curve; as a rule, active = well fitted curve in the direction sought with a large enough effect; inconclusive = small, poorly fitted or top-dose-only effect, or another doubt; inactive = no such curve, though single readings can be large; an effect the other way counts as inactive or inconclusive. Note: nearly all actives have a fitted effect of over 35% in size. Potency is the fitted concentration of half-maximal effect.", "data": [{"experiment": "Quantitative highthroughput screen to assess conditional lethalithy of P12 Ichikawa cells grown in RPMI1640 with untreated serum (RPMI+s) (AID 1963881)", "conditions": "ATP luminescence, 48 h; Potency: viability; series mostly up to 45.8 µM", "procedure,_shortened": "(§1)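 Each medium arm—HPLM with 10% dialyzed FBS, or RPMI1640 with 5 mM glucose and 10% untreated or dialyzed FBS—was screened against an 11-point, 3-fold compound titration for 48 h at 37 °C, with CellTiter-Glo luminescence as endpoint.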", "values": [{"smiles": "C=Cc1c(C)c2cc3nc(cc4[nH]c(cc5nc(cc1[nH]2)C(C)=C5CCC(=O)O)c(CCC(=O)OC)c4C)[C@@]1(C)C3=CC=C(C(=O)OC)[C@H]1C(=O)OC", "Potency": "14800 nM (active)"}, {"smiles": "CC(O)C1C(=O)N2C(C(=O)O)=C(SC3CNC(C(=O)N(C)C)C3)C(C)C12", "note": "(stereo unspecified)", "Potency": "inactive"}, {"smiles": "CNc1nc(Nc2ccc(C(=O)N3CCOCC3)cc2OC)ncc1Cl", "Potency": "inactive"}, {"smiles": "CN(C1CCc2c(c3ccccc3n2CC(=O)O)C1)S(=O)(=O)c1ccc(F)cc1", "note": "(stereo unspecified)", "Potency": "9350 nM (active)"}, {"smiles": "Clc1ccc(Nc2nnc(Cc3ccncc3)c3ccccc23)cc1", "Potency": "inactive"}, {"smiles": "COC(=O)Nc1ccc(-c2nc(N3CCOCC3)c3cnn(C4CCN(Cc5cccnc5)CC4)c3n2)cc1", "Potency": "469 nM (active)"}]}, {"experiment": "Quantitative highthroughput screen to assess conditional lethalithy of SEM cells grown in Human Plasma-Like Medium with dialyzed fetal bovine serum (HPLM+ds) (AID 1963882)", "conditions": "SEM B-ALL cells in HPLM+ds, CellTiter-Glo viability, 48 h; series mostly up to 45.8 µM", "procedure,_shortened": "as §1", "values": [{"smiles": "C=Cc1c(C)c2cc3nc(cc4[nH]c(cc5nc(cc1[nH]2)C(C)=C5CCC(=O)O)c(CCC(=O)OC)c4C)[C@@]1(C)C3=CC=C(C(=O)OC)[C@H]1C(=O)OC", "Potency": "inactive"}, {"smiles": "CC(O)C1C(=O)N2C(C(=O)O)=C(SC3CNC(C(=O)N(C)C)C3)C(C)C12", "note": "(stereo unspecified)", "Potency": "inactive"}, {"smiles": "CN(C1CCc2c(c3ccccc3n2CC(=O)O)C1)S(=O)(=O)c1ccc(F)cc1", "note": "(stereo unspecified)", "Potency": "inactive"}, {"smiles": "COC(=O)Nc1ccc(-c2nc(N3CCOCC3)c3cnn(C4CCN(Cc5cccnc5)CC4)c3n2)cc1", "Potency": "662 nM (active)"}]}, {"experiment": "Quantitative highthroughput screen to assess conditional lethalithy of SEM cells grown in RPMI1640 with unreated serum (RPMI+s) (AID 1963883)", "conditions": "SEM B-ALL cells, CellTiter-Glo viability, 48 h; series mostly up to 45.8 µM", "procedure,_shortened": "as §1", "values": [{"smiles": "C=Cc1c(C)c2cc3nc(cc4[nH]c(cc5nc(cc1[nH]2)C(C)=C5CCC(=O)O)c(CCC(=O)OC)c4C)[C@@]1(C)C3=CC=C(C(=O)OC)[C@H]1C(=O)OC", "Potency": "inactive"}, {"smiles": "CC(O)C1C(=O)N2C(C(=O)O)=C(SC3CNC(C(=O)N(C)C)C3)C(C)C12", "note": "(stereo unspecified)", "Potency": "inactive"}, {"smiles": "COC(=O)Nc1ccc(-c2nc(N3CCOCC3)c3cnn(C4CCN(Cc5cccnc5)CC4)c3n2)cc1", "Potency": "296 nM (active)"}]}, {"experiment": "Quantitative highthroughput screen to assess conditional lethalithy of SEM cells grown in RPMI1640 with dialyzed fetal bovine serum (RPMI+ds) (AID 1963884)", "conditions": "SEM B-ALL cells, RPMI+dialyzed FBS, CellTiter-Glo viability, 48 h; series mostly up to 45.8 µM", "procedure,_shortened": "as §1", "values": [{"smiles": "C=Cc1c(C)c2cc3nc(cc4[nH]c(cc5nc(cc1[nH]2)C(C)=C5CCC(=O)O)c(CCC(=O)OC)c4C)[C@@]1(C)C3=CC=C(C(=O)OC)[C@H]1C(=O)OC", "Potency": "inactive"}, {"smiles": "CC(O)C1C(=O)N2C(C(=O)O)=C(SC3CNC(C(=O)N(C)C)C3)C(C)C12", "note": "(stereo unspecified)", "Potency": "inactive"}, {"smiles": "COC(=O)Nc1ccc(-c2nc(N3CCOCC3)c3cnn(C4CCN(Cc5cccnc5)CC4)c3n2)cc1", "Potency": "372 nM (active)"}]}]}
